Results: PubChem BioAssay (Tox21)
Records with an inconclusive call do not appear. The source made the active and inactive calls. Unless noted, calls follow the shape of the dose curve; as a rule, active = well fitted curve in the direction sought with a large enough effect in the repeat runs; inconclusive = weak or mixed curves; inactive = no such curve, though single readings can be large; an effect the other way counts as inactive or inconclusive.

How the values were obtained:
[1] = qHTS assay to identify small molecule that activate the aryl hydrocarbon receptor (AhR) signaling pathway - cell viability counter screen (AID 743086);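 also: HepG2 liver cells carrying the AhR DRE luciferase reporter; series mostly up to about 70 µM; nearly all actives have a fitted effect of over 45% in size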
Outline: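 HepG2-AhR-luc (HG2L7.5c1) cells, 4000/well, treated 24 h at 37 C with compound; viability measured as CellTiter-Fluor fluorescence after 30 min in the same wells as the luciferase read.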

[2] = biological target: Peroxisome proliferator-activated receptor gamma (Homo sapiens) (UniProt P37231); test: qHTS assay to identify small molecule agonists of the peroxisome proliferator-activated receptor gamma (PPARg) signaling pathway (AID 743094; active = well fitted activation curve with a large enough effect in the signal ratio in the repeat runs, not every such curve was filed as active; the % refers to the signal ratio)
Chain of Peroxisome proliferator-activated receptor gamma (Homo sapiens) (P37231 whole entry, looked up): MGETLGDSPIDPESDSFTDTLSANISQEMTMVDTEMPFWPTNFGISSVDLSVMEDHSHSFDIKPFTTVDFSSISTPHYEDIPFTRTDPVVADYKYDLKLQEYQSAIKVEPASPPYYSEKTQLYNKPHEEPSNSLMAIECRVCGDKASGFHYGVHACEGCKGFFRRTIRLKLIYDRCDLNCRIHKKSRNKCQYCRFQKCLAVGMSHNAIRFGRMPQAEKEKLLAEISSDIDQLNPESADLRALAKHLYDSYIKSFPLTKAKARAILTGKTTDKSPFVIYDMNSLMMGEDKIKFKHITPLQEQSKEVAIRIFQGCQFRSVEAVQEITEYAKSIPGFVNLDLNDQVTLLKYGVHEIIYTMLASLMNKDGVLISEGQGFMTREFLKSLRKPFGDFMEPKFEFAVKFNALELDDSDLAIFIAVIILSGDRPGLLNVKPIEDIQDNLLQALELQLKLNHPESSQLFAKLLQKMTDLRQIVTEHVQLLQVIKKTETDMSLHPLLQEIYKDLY
Outline: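 GeneBLAzer PPARg UAS-bla HEK293H cells carrying a stably integrated beta-lactamase reporter were pre-incubated 5 h at 37C, then exposed to compounds in DMSO for 17 h at 37C; LiveBLAzer B/G FRET substrate was added for 1 h at room temperature and fluorescence read.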

[3] = biological target: Peroxisome proliferator-activated receptor gamma (Homo sapiens) (UniProt P37231); test: qHTS assay to identify small molecule antagonists of the peroxisome proliferator-activated receptor gamma (PPARg) signaling pathway (AID 743191; calls by dose curve; also: series mostly up to about 63 µM; nearly all actives have a fitted effect of over 30% in size)
Outline: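 GeneBLAzer PPARg UAS-bla HEK293H cells, 5 h post-plating, exposed to compounds 17 h at 37C. LiveBLAzer B/G FRET substrate added for 1 h at room temperature; beta-lactamase reporter read by fluorescence intensity.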

[4] = qHTS assay to identify small molecule antagonists of the peroxisome proliferator-activated receptor gamma (PPARg) signaling pathway - cell viability counter screen (AID 743194); also: nearly all actives have a fitted effect of over 55% in size
Outline: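 Cytotoxicity counter screen in PPARg-bla HEK293H cells, same wells as reporter assay. Compounds plus 50 nM rosiglitazone (final) for 17 h at 37 C, then viability read by CellTiter-Glo luminescence.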

[5] = qHTS assay for small molecule agonists of the antioxidant response element (ARE) signaling pathway (AID 743202; active = well fitted activation curve with a large enough effect in the signal ratio in the repeat runs, not every such curve was filed as active; the % refers to the signal ratio)
Outline: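 Agonist mode reporter screen: HepG2 cells with ARE-controlled beta-lactamase are incubated with test compounds for 16 h at 37 C, and beta-lactamase activity is measured as fluorescence of cleaved B/G FRET substrate.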

[6] = qHTS assay for small molecule agonists of the antioxidant response element (ARE) signaling pathway - cell viability counter screen (AID 743203; calls by dose curve; also: nearly all actives have a fitted effect of over 55% in size)
Outline: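 CellSensor ARE-bla HepG2 cells, 2,000 per well, rested 5 hrs at 37C/5% CO2, then exposed to compound in DMSO for 16 hrs; viability read as CellTiter-Glo luminescence after 30 min at room temperature, in the reporter wells.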

[7] = qHTS assay for small molecule activators of the heat shock response signaling pathway (AID 743210; active = well fitted activation curve with a large enough effect in the signal ratio in the repeat runs, with a control signal flat, not every such curve was filed as active; the % refers to the signal ratio;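 also: HeLa cells with beta-lactamase reporter driven by heat shock elements; series mostly up to about 63 µM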)
Outline: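 Quantitative high-throughput format using an engineered HeLa line in which heat shock response elements drive beta-lactamase; after 5 h with compound, cells received a B/G FRET substrate and fluorescence was read.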

[8] = qHTS assay to identify small molecule agonists of the peroxisome proliferator-activated receptor delta (PPARd) signaling pathway - cell viability counter screen (AID 743211); also: nearly all actives have a fitted effect of over 55% in size
Outline: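 PPARd-bla HEK293H cells (UAS-beta-lactamase reporter) were treated with compounds for 17 h at 37 C. Viability was then read in the same wells by CellTiter-Glo luminescence after 30 min at room temperature.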

[9] = qHTS assay to identify small molecule antagonists of the peroxisome proliferator-activated receptor delta (PPARd) signaling pathway - cell viability counter screen (AID 743213); also: nearly all actives have a fitted effect of over 50% in size
Outline: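 Cytotoxicity counter screen: CellTiter-Glo luminescence read 30 min after addition, in the same wells as the reporter assay. There, PPARd UAS-bla HEK293H cells (3000/well) were treated 17 h at 37 C with compound and 300 nM L165041.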

[10] = biological target: Peroxisome proliferator-activated receptor delta (Homo sapiens) (UniProt Q03181); test: qHTS assay to identify small molecule antagonists of the peroxisome proliferator-activated receptor delta (PPARd) signaling pathway (AID 743215; active = well fitted inhibition curve with a large enough effect in the signal ratio in the repeat runs, not every such curve was filed as active; the % refers to the signal ratio;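 also: cells stimulated with agonist L165041 at 300 nM final during compound exposure; series mostly up to about 62 µM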)
Chain of Peroxisome proliferator-activated receptor delta (Homo sapiens) (Q03181 whole entry, looked up): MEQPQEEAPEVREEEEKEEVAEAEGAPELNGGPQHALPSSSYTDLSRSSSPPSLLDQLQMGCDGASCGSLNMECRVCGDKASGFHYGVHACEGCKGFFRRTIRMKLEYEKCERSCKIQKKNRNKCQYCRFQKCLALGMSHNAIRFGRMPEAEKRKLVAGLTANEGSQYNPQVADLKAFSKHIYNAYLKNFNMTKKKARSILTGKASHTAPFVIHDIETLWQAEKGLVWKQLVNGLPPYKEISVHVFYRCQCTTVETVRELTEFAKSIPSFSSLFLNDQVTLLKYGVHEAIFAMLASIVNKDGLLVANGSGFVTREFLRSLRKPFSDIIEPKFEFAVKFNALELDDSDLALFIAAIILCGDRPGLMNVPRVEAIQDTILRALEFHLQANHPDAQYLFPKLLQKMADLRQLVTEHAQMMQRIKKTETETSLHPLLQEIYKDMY
Outline: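 PPARd UAS-bla HEK293H cells were pre-incubated 5 h at 37 C, then given test compounds in DMSO plus agonist L165041 (300 nM final). After 17 h at 37 C, beta-lactamase FRET substrate was added; fluorescence read after 2 h at room temperature.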

[11] = biological target: Bile acid receptor (Homo sapiens) (UniProt Q96RI1); test: qHTS assay to identify small molecule antagonists of the farnesoid-X-receptor (FXR) signaling pathway (AID 743217; active = well fitted inhibition curve with a large enough effect in the signal ratio in the repeat runs, not every such curve was filed as active; the % refers to the signal ratio)
Chain of Bile acid receptor (Homo sapiens) (Q96RI1 whole entry, looked up): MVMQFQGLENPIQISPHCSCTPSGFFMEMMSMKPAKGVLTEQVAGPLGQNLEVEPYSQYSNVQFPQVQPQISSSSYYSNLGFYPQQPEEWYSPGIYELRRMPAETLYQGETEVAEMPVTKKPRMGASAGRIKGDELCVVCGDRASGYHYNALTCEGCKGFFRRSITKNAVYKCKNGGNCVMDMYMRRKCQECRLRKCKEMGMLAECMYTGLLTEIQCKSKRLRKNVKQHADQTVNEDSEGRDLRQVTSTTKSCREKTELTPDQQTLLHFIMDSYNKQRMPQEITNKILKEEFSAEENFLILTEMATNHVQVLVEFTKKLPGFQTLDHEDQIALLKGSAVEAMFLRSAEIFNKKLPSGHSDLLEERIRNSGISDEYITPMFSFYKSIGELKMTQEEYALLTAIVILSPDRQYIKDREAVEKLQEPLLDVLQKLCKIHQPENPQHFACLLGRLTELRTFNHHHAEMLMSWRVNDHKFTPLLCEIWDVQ
Outline: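 FXR-UAS-bla HEK 293T cells pre-incubated 5 h at 37 °C, then exposed to compounds with chenodeoxycholic acid (50 uM final) for 16 h at 37 °C. Beta-lactamase reporter read by LiveBLAzer B/G FRET substrate fluorescence after 2 h at room temperature.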

[12] = qHTS assay to identify small molecule agonists of the farnesoid-X-receptor (FXR) signaling pathway - cell viability counter screen (AID 743218); also: nearly all actives have a fitted effect of over 45% in size
Outline: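 FXR-UAS-bla HEK 293T cells, plated 5 h at 37 C, were exposed to compounds for 16 h at 37 C. CellTiter-Glo was then added to the same wells as the bla readout; luminescence read after 30 min at room temperature.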

[13] = biological target: Bile acid receptor (Homo sapiens) (UniProt Q96RI1); test: qHTS assay to identify small molecule agonists of the farnesoid-X-receptor (FXR) signaling pathway (AID 743220; active = well fitted activation curve with a large enough effect in the signal ratio in the repeat runs, not every such curve was filed as active; the % refers to the signal ratio)
Outline: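 Beta-lactamase reporter under UAS control in GeneBLAzer FXR HEK 293T cells (5000/well) measured with LiveBLAzer FRET substrate after 2 h at room temperature. Compound exposure lasted 16 h at 37C.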

[14] = qHTS assay to identify small molecule antagonists of the farnesoid-X-receptor (FXR) signaling pathway - cell viability counter screen (AID 743221; active = well fitted cell-killing curve with a large enough effect in the repeat runs, not every such curve was filed as active; also: nearly all actives have a fitted effect of over 50% in size)
Outline: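 FXR-UAS-bla HEK 293T cells were treated with test compounds plus chenodeoxycholic acid (50 uM final) for 16 h at 37 C. Cell viability in the same wells was then read as CellTiter-Glo luminescence after 30 min at room temperature.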

[15] = biological target: Vitamin D3 receptor (Homo sapiens) (UniProt P11473); test: qHTS assay to identify small molecule antagonists of the vitamin D receptor (VDR) signaling pathway (AID 743223; active = well fitted inhibition curve with a large enough effect in the signal ratio in the repeat runs, not every such curve was filed as active; the % refers to the signal ratio)
Chain of Vitamin D3 receptor (Homo sapiens) (P11473 whole entry, looked up): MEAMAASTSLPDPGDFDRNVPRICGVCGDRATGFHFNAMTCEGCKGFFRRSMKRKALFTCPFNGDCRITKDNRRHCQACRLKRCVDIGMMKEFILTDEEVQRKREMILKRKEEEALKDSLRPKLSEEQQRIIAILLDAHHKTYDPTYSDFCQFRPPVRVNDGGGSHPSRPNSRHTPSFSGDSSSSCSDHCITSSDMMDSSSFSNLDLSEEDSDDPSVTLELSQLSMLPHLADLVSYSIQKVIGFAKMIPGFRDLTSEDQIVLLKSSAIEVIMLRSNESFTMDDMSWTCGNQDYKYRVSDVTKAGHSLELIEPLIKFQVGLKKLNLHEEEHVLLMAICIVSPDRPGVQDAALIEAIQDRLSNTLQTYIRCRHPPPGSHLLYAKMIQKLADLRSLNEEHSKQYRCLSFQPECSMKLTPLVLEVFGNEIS
Outline: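 VDR-bla cells were plated, incubated 4 h at 37C, then given compound and 1alpha,25-dihydroxyvitamin D3 (3 nM final). After 16 h at 37C, LiveBLAzer B/G FRET substrate was added for 2 h at room temperature and fluorescence read.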

[16] = qHTS assay to identify small molecule agonists of the vitamin D receptor (VDR) signaling pathway - cell viability counter screen (AID 743224); also: series mostly up to about 63 µM; nearly all actives have a fitted effect of over 50% in size
Outline: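 VDR-bla cells were preincubated 4 h at 37C/5% CO2, then exposed to compounds for 16 h. After the 2 h room-temperature bla FRET read, CellTiter-Glo was added to the same wells and luminescence read after 30 min.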

[17] = qHTS assay for small molecule activators of the heat shock response signaling pathway - cell viability counter screen (AID 743209); also: nearly all actives have a fitted effect of over 50% in size
Outline: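 CellSensor HSE-bla HeLa cells, plated overnight at 37 C/5% CO2, were exposed to compounds in DMSO for 5 h at 37 C. Viability was then read in the same wells by CellTiter-Glo luminescence after 30 min at room temperature.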

[18] = biological target: Peroxisome proliferator-activated receptor delta (Homo sapiens) (UniProt Q03181); test: qHTS assay to identify small molecule agonists of the peroxisome proliferator-activated receptor delta (PPARd) signaling pathway (AID 743212; calls by dose curve)
Outline: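 Quantitative high-throughput agonist screen in a HEK293H beta-lactamase reporter line under UAS control. Compounds in DMSO, at 37 C. Fluorescence read after 2 h with FRET substrate at room temperature.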

[19] = biological target: Vitamin D3 receptor (Homo sapiens) (UniProt P11473); test: qHTS assay to identify small molecule agonists of the vitamin D receptor (VDR) signaling pathway (AID 743222; calls by dose curve)
Outline: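 VDR-bla cells were plated 4 h at 37C/5% CO2, then exposed to compounds in DMSO for 16 h. After LiveBLAzer B/G FRET substrate addition and 2 h at room temperature, beta-lactamase reporter fluorescence was read.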

Measured: Potency

COc1cc(OC)cc(OC)c1
not listed: [17] | [18] | [19]
inactive: all other assays above

CCCCC(CC)CCC(CC(C)C)OS(=O)(=O)O (stereo unspecified)
not listed: [5] | [7] | [10] | [14] | [18] | [19]
inactive: all other assays above

CCCCCCC(O)CO (stereo unspecified)
not listed: [5] | [7] | [8] | [15] | [18] | [19]
inactive: all other assays above

CC(=O)Nc1ccc(S(=O)(=O)Nc2cc(C)on2)cc1
not listed: [3] | [10] | [14]
inactive: all other assays above

COC(=O)c1ccc(C(=O)O)cc1
not listed: [4] | [14] | [17] | [19]
inactive: all other assays above

CCCCCCCCCCCC(C)=O
not listed: [7] | [8] | [10] | [14] | [15]
inactive: all other assays above

CC12CCCC=C1C(=O)OC2=O (stereo unspecified)
not listed: [3] | [9] | [11] | [13] | [14] | [17]
inactive: all other assays above

C[Si](C)(C)O[Si](O)(O)O
not listed: [3] | [7] | [10] | [16] | [19]
inactive: all other assays above

CCCCN=C(N)N=C(N)N
not listed: [5] | [11] | [12] | [13] | [14] | [15] | [19]
inactive: all other assays above
